The text below walks through data of PubChem BioAssay (EPA / NIEHS).

Each structure is given as a SMILES string. Active and inactive are the calls of the source. Rule for the calls: active = hit-call score of the fitted dose curve at least 0.9, where 1 is the maximum; inactive = score below 0.9.

The assay is described as follows: ATG_BRE_CIS: Attagene CIS-FACTORIAL HepG2 Assay for human Bone Morphogenetic Protein (BMP) Response Element (BRE) (AID 2282933). Conditions: HepG2 BMP response element reporter, Attagene transcription factor profiling; actives raise or lower the signal. The procedure:
ATG_CIS is a cell-based, multiplexed-readout assay that uses HepG2, a human liver cell line, with measurements taken at 24 hours after chemical dosing in a 24-well plate.ATG_BRE_CIS is one of 52 assay component(s) measured or calculated from the ATG_CIS assay. It is designed to make measurements of mRNA induction, a form of inducible reporter, as detected with fluorescence intensity signals by Reverse transcription polymerase chain reaction (RT-PCR) and Capillary electrophoresis technology.Data from the assay component ATG_BRE_CIS was analyzed into 1 assay endpoint. This assay endpoint, ATG_BRE_CIS, was analyzed with bidirectional fitting relative to DMSO as the negative control and baseline of activity. Using a type of inducible reporter, measures of mRNA for gain or loss-of-signal activity can be used to understand the reporter gene at the transcription factor-level as they relate to the gene SMAD1. Furthermore, this assay endpoint can be referred to as a primary readout, because this assay has produced multiple assay endpoints where this one serves a reporter gene function. To generalize the intended target to other relatable targets, this assay endpoint is annotated to the dna binding intended target family, where the subfamily is Smad protein.
Human liver HepG2 cells are transiently transfected with multiple reporter transcription units (MRTUs) in 6-well plates using FuGene 6 reagent (Roche; 3 ml FuGene/1 mg DNA). The MRTU constructs are regulated by a cis-regulating element (promoter). […] A major difference between the CIS and TRANS system is that in CIS activities of endogenous TFs are measured, whereas the TRANS assay evaluates changes in activities of exogenous, chimeric NR-Gal4 proteins. […] At the end of 24 hour incubation, total RNA was isolated using TriZol reagent (Invitrogen). The isolated RNA is then reverse-transcribed using oligo(dT) primer and Mo-MLV reverse transcriptase (Invitrogen) with DNAse I (Ambion) treatment for 30 min. The one-tenth of the produced cDNA was amplified by PCR using Taq DNA polymerase (Invitrogen) and two reporter sequence-specific primers. The PCR products were fluorescently labeled by primer extension with 6-arboxyfluorescein (6-FAM) 5'-labeled reporter sequence-specific primer (2 min at 95 C, 20 s at 68 C and 10 min at 72 C) and these products were digested with 5U of HpaI (New England Biolabs) for 2h at 37 C. The fragments were purified using Qiaquick PCR columns (Qiagen), analyzed on an ABI 3130xL genetic analyzer (Applied Biosystems) with peak positions identified by using a set of X-rhodamine (ROX)-labeled MapMarker1000 molecular weight standards (BioVentures). The raw capillary electrophoresis data was processed using Attagraph software (Attagene).
What is called AC50 is the midpoint of the concentration-response curve, whichever way the signal moves. Regarding `CCCc1c(OCCCOc2ccc(OCC(=O)O)cc2)ccc(C(C)=O)c1O`, the concentration at half-maximal activity (AC50) was 137 µM (active).

With `CCOC(=S)SSC(=S)OCC`, the compound was classed as inactive. In the case of `C=CCOC(=O)CCC1CCCCC1`, the call was inactive.

In the case of `CC1(CO)CN(c2ccccc2)NC1=O` (stereo not given), the compound was classed as inactive. As for `O=C(Nc1ccccc1)c1cc([N+](=O)[O-])ccc1Cl`, the AC50 was 49.9 µM (active). As for `CC(C)C1CCC(O)CC1` (stereo not given), the outcome was inactive. With `Cc1ccc(O)c(C(C)(C)C)c1`, the compound was classed as inactive. As for `CC(C#N)(CCC(=O)O)N=NC(C)(C#N)CCC(=O)O` (stereo not given), the compound was classed as inactive. The same measure, in the same setting: in the case of `CCCCCCCCCCCCCC(=O)O` it was “inactive”; in that of `C=CC(C)(C)O`, “inactive”.

With `O=C1CCc2ccccc2O1`, the outcome was inactive.

Turning to `O=C(O)c1cn(C2CC2)c2cc(N3CCNCC3)c(F)cc2c1=O`, the compound was called inactive.

On to `FC1(F)C(F)(F)C(F)(F)C2(F)C(F)(C1(F)F)C(F)(F)C(F)(F)C1(F)C(F)(F)C(F)(F)C(F)(F)C(F)(F)C12F` (stereo not given), for which the compound was called inactive.

As for `O=C(Cl)c1cccc(C(=O)Cl)c1`, the result was inactive. For the compound `O=C1NC(=O)c2ccccc21`, the call was inactive. As to `CO[Si](C)(OC)c1ccccc1`, the result was inactive.

As to `CCCCc1ccc(N)cc1`, the call was inactive. Regarding `CN1[C@@H]2CC(OC(=O)[C@H](CO)c3ccccc3)C[C@H]1[C@@H]1O[C@@H]12` (stereo not given in full), the outcome was inactive. Same read-out and setting: in the case of `O=c1oc(=O)c2cc3c(=O)oc(=O)c3cc12` it was “inactive”. `CCCCCCCCCCCCN(CCCCCCCCCCCC)CCCCCCCCCCCC`: the compound was called inactive. The same measure, in the same setting: the entry for `CCCCOCCOCCOCCOCCO` is “inactive”; for `CC(C)CCCCCCCOC(=O)c1ccc(C(=O)OCCCCCCCC(C)C)c(C(=O)OCCCCCCCC(C)C)c1` it is “inactive”. On the same count and under the same terms, the entry for `COCCOCCOCCOCCOCCO` is “inactive”.

As to `CCOc1ccccc1OCC`, the call was inactive.

With `CCCCCCCCCCCCCCCC(=O)O`, the compound was classed as inactive.

For `O=C(O)c1cccc(C(F)(F)F)c1`, the compound was classed as inactive. The same measure, in the same setting: in the case of `CCCCCNCCCCC` it was “inactive”; in that of `Clc1cccc(Cl)n1`, “inactive”. Still for that read-out and setting: in the case of `COC(=O)OC` it was “inactive”; in that of `CC[Si](OC(C)=O)(OC(C)=O)OC(C)=O`, “inactive”; in that of `COc1cc(C=O)ccc1OC(=O)C(C)C`, “inactive”. `O=S(=O)(O)c1ccc(O)c2ncccc12`: the compound was classed as inactive. Still for that read-out and setting: the entry for `COc1cc2ncnc(Nc3cccc(Cl)c3)c2cc1OC` is “inactive”. Regarding `CC(C)c1ccc(C(C)C)cc1`, the result was inactive.

With `CC(C)C(C)(C)C(C)(C)C(C)(C)S`, the call was inactive. Still for that read-out and setting: the entry for `Cc1ncc([N+](=O)[O-])n1C` is “inactive”; for `CC(CCO)CCc1ccccc1` (stereo not given) it is “inactive”. The same measure, in the same setting: the entry for `[Ca+2]` is “inactive”. As to `NNc1nc(-c2ccc(N)cc2)cs1`, the result was inactive. Take `NC(=O)Nc1ccc(Cl)cc1`: the call was inactive.
